# Casp6 inh – human caspase-6 inhibitors, primary screen, biochemical, VEID-R110 fluorescence, single point, set 2; P55212; purified caspase-6, Z-VEID-R110 cleavage fluorescence; inhibition, % at 12.5 µM; 350,000 tested, 0.53% active; AID 686996, 2013;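 active = mean inhibition across replicates at least about 35%, with every replicate also reaching that limit, limit read from the data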;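 also: 0% = median of neutral control wells and 100% = no fluorescence left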
# Target sequence (P55212 24-179 limits assumed): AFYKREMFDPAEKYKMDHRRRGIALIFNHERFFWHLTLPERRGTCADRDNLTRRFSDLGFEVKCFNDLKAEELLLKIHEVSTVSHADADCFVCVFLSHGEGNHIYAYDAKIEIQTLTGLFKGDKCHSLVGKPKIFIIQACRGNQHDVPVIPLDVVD
# Target sequence (P55212 194-293 limits assumed): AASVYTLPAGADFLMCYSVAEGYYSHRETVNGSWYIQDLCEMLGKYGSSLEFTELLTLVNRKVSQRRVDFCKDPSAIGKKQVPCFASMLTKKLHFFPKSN
# NSD2 HMT inh – NSD2 histone methyltransferase inhibitors, primary screen, biochemical, AlphaScreen, single concentration, set 2; inhibition, % at 12.5 µM; Histone-lysine N-methyltransferase NSD2 (Homo sapiens), O96028; 310,000 tested, 0.54% active; NSD2 peptide methylation, 120 min; in the data active = inhibition above about 50%
# CFTR F508del cor – F508del CFTR correction, initial screen, CFBE line, single point; CFBE cells, YFP halide quenching; stimulated with forskolin plus potentiator P3; % fluorescence drop versus neutral controls; activity (quench increase), % at 7.58 µM; 350,000 tested, 0.36% active;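 active = mean added fluorescence quench of at least 8% versus neutral control, with both replicates also reaching 8%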;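 also: cells transiently co-express mutant CFTR-F508del with the halide-sensitive YFP; corrector assay measuring rescue of mutant channel to the surface after 24 h compound exposure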
# Env fusion inh – inhibitors of HIV-1 Env-driven cell-cell fusion, primary screen, HeLa-JRFL effector, CEM21 target cells, luciferase | inhibition, % at 12.3 µM | 360,000 tested, 1.1% active;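 active = mean replicate inhibition score of at least 50 and every replicate individually at or above 50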;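 also: 0% = plate neutral controls and 100% = maraviroc near 300 nM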
# PglD inh – C. jejuni PglD acetyltransferase inhibitors, primary screen, biochemical, DTNB colorimetric, single point; UDP-N-acetylbacillosamine N-acetyltransferase PglD (Campylobacter jejuni); purified PglD enzyme, DTNB colorimetric CoA detection; inhibition, % at 12.5 µM; 360,000 tested, 0.098% active; AID 602405, 2012; in the data active = inhibition above about 16%, passing the limit was not always enough
# ALR H2O2 inh – inhibitors of human ALR sulfhydryl oxidase, primary screen, biochemical, H2O2 detection, HRP-luminol luminescence, single point. inhibition, % (no concentration beside the values). purified ALR, DTT oxidation. AID 485317, 2010. 290,000 tested, 3.8% active;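 active = mean replicate inhibition above about 79%, with every replicate also reaching it, limit read from the data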
# Target sequence (P55789 whole entry, looked up): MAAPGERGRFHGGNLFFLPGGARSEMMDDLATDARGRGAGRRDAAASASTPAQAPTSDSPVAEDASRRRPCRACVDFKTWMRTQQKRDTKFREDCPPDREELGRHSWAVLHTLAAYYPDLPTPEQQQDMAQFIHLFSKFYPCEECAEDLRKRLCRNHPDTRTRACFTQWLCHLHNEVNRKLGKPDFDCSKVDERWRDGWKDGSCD
# * marks the source's active call; other numbers are inactive results; ? = inconclusive; . = no result shown; ! = not active in a repeat; [ ] = dose if it differs, or a comment. Most compounds without a hit are left out; they make up all but 4.1% or so of the library.
SMILES,Casp6 inh,NSD2 HMT inh,CFTR F508del cor,Env fusion inh,PglD inh,ALR H2O2 inh
CCC(=O)Nc1ccc2c(c1)C(=O)N(C)C[C@@H](OC)[C@H](C)CN(C(=O)C1CCC1)[C@@H](C)CO2,.,.,0.1,.,.,.
O=C(c1cccc(S(=O)(=O)N2CCOCC2)c1)N1CCCC(C(F)(F)F)C1 (configuration not stated),-0.2,-0.5,10.1*,3.0,-0.9,2.2
C[C@H]1CCCCO[C@H](CN(C)C(=O)Nc2ccc(C(F)(F)F)cc2)[C@@H](C)CN([C@@H](C)CO)C(=O)c2cc(NC(=O)Nc3ccc(F)cc3)ccc2O1,-1.4,.,8.0*,76.7*[16.7 µM],1.0,.
COc1cc(/C=N/Nc2nc3ccccc3[nH]2)ccc1O,3.8,6.0,-4.2,.,0.3,99.8*
CC(=O)Nc1cccc(N2CCCC2=O)c1,1.0,1.0,0.7,.,.,99.5*
Cc1cc(N2CCC(C(=O)N3CCN(c4cccc(C)c4C)CC3)CC2)n2ncnc2n1,.,.,.,67.1*,-4.2,-4.6
C/C(=N\NC(=O)c1ccco1)c1ccc(-c2ccccc2)cc1,-1.9,1.1,0.5,-136.5,5.5,-0.2
COc1ccc(-c2cc(-c3ccco3)[nH]c(=O)c2C#N)cc1OC,38.1*,.,3.1,-5.3,1.0,.
O=C(Nc1ccc2nc(-c3ccccn3)[nH]c2c1)C1CCCCC1,.,-10.7,.,-121.0,5.7,.
CCCS(=O)(=O)Nc1c(C(=O)O)[nH]c2ccc(OC)cc12,2.8,-1.4,-2.4,-2.9,-3.4,?
CCS(=O)(=O)N1Cc2cc(C(=O)O)nc(-c3cccc(-c4ccc(C#N)cc4)c3)c2[C@@H]1CCO,-0.1,.,0.3,.,.,.
C[C@@H]1CN([C@@H](C)CO)S(=O)(=O)c2ccc(C3=CCCC3)cc2O[C@H]1CN(C)C(=O)C1CCCCC1,11.5,.,1.4,11.3[16.7 µM],0.5,.
O=C(Nc1ccc(O)cc1)N1CCOCC1,6.7,-1.2,-2.7,8.3,-0.4,99.0*
COc1ccc(C2=CSC3=NNC4(CCCCC4)NN23)cc1,-1.9,33.1,0.1,11.9,.,98.1*
COC(=O)C(C)N(C(=O)c1cccc(Cl)c1)c1c(C)cccc1C (configuration not stated),.,-3.9,.,5.1,-3.5,-0.4
O=C(Nc1cccc(F)c1)N1C[C@@H]2[C@H](c3ccccc31)[C@H](CO)N2C(=O)C1CCOCC1,2.2,.,2.6,.,0.3,.
COc1ccc(S(=O)(=O)Cc2ccc(C(=O)N3CCCC3)o2)cc1,2.0,.,5.4,9.3,-2.3,93.7*
O=C(NCCCn1ccnc1)C(=O)NCC(c1ccco1)N1CCN(c2ccccc2)CC1 (configuration not stated),-19.9,.,-1.0,4.1,-4.4,99.1*
COc1ccccc1N=c1scc(-c2ccc3c(c2)NC(=O)CO3)n1CC1CCCO1 (configuration not stated),.,.,.,.,2.7,99.0*
COc1ccc(NC(=O)Nc2ccc3c(c2)C(=O)N([C@@H](C)CO)C[C@@H](C)[C@@H](CN(C)C(=O)Nc2ccc4c(c2)OCO4)O3)cc1,.,.,0.0,5.1[16.7 µM],-3.3,.
Cc1nc(NCc2cccnc2)c2c3c(sc2n1)CCCC3,7.4,-2.6,12.2*,11.7,0.1,-2.2
CN(C)c1ccc(/C=C2\CCCCC2=O)cc1,4.3,4.9,-0.7,-32.5,.,91.5*
C[C@H](O)C#Cc1ccc2c(c1)O[C@H](CN(C)C(=O)Nc1ccccc1)[C@@H](C)CN([C@H](C)CO)S2(=O)=O,.,.,5.5,-23.7[16.7 µM],-0.1,.
CN1/C(=C\C=N\NC(=O)c2cccnc2)C(C)(C)c2ccccc21,8.9,24.7,0.1,11.5,.,97.8*
CCCN1C[C@@H](C)[C@@H](OC)CN(C)C(=O)c2cc(NC(=O)COC)ccc2OC[C@@H]1C,.,.,4.5,-13.1[16.7 µM],0.7,.
SMILES,Casp6 inh,NSD2 HMT inh,CFTR F508del cor,Env fusion inh,PglD inh,ALR H2O2 inh
CCCn1c2ccc(/C(C)=N\O)cc2c2cc(/C(C)=N/O)ccc21,.,-0.6,.,.,.,98.2*
CCCNC(=O)C[C@H]1C[C@H]2c3cc(N(C)C)ccc3O[C@H]2[C@@H](CO)O1,1.1,.,-3.4,.,.,.
CO[C@@H]1CN(C)C(=O)c2ccc(NS(=O)(=O)CC(F)(F)F)cc2OC[C@@H](C)N(C(=O)c2ccc3c(c2)OCO3)C[C@H]1C,1.1,.,-0.5,-2.6[16.7 µM],-1.1,.
CCOC(=O)C(=O)NNc1ccc(F)cc1,1.5,-2.8,0.6,2.7,1.6,98.9*
O=C(Nc1cccc(F)c1)N1CCCCN2[C@@H](CO)[C@H](c3ccc(C#Cc4cccnc4)cc3)[C@@H]2C1,-0.7,.,3.5,.,-1.7,.
CCC(=O)N(C)C[C@H]1Oc2ncc(-c3ccc(C)cc3)cc2C(=O)N([C@H](C)CO)C[C@@H]1C,-0.8,.,0.6,6.9[16.7 µM],5.3,.
O=C(CSc1ncc(-c2ccccc2)[nH]1)Nc1ccccc1,1.7,.,3.0,.,-3.7,98.8*
COCC(=O)Nc1ccc2c(c1)[C@H]1C[C@@H](CC(=O)NCc3cc(F)ccc3F)O[C@@H](CO)[C@H]1O2,.,.,-2.7,.,5.2,.
COc1ccc(CN(C)C[C@H]2OCCCC[C@H](C)Oc3ccc(NC(=O)Cc4ccccc4)cc3C(=O)N([C@H](C)CO)C[C@H]2C)cc1,.,.,1.4,2.0[16.7 µM],3.9,.
Cc1nonc1CN(C)C(=O)CC1C(=O)NCCN1Cc1c(F)cccc1Cl (configuration not stated),-2.5,-1.9,-3.1,-14.3,13.7,0.5

# Assay outcomes deposited in PubChem by Broad Institute.
